Laboratory results reported in the supplement of paper PMC11732987, “Enantioselective OTUD7B fragment discovery through chemoproteomics screening and high-throughput optimisation” (Communications Chemistry, 2025).

Columns and labels:
Test in all cases: log2 ratio of Biotin-Ahx-Ub-VS probe labelling (fragment/DMSO); higher = less target engagement (more negative = stronger competition), active = hit call of the paper (q ≤ 0.05, log2 ratio ≤ -1)
Conditions in all cases: compound concentration: 200 uM; treatment time: 3 h
ALG13 = molecular target: T1, ALG13 (UniProt Q9NP73)
T1 sequence (whole entry): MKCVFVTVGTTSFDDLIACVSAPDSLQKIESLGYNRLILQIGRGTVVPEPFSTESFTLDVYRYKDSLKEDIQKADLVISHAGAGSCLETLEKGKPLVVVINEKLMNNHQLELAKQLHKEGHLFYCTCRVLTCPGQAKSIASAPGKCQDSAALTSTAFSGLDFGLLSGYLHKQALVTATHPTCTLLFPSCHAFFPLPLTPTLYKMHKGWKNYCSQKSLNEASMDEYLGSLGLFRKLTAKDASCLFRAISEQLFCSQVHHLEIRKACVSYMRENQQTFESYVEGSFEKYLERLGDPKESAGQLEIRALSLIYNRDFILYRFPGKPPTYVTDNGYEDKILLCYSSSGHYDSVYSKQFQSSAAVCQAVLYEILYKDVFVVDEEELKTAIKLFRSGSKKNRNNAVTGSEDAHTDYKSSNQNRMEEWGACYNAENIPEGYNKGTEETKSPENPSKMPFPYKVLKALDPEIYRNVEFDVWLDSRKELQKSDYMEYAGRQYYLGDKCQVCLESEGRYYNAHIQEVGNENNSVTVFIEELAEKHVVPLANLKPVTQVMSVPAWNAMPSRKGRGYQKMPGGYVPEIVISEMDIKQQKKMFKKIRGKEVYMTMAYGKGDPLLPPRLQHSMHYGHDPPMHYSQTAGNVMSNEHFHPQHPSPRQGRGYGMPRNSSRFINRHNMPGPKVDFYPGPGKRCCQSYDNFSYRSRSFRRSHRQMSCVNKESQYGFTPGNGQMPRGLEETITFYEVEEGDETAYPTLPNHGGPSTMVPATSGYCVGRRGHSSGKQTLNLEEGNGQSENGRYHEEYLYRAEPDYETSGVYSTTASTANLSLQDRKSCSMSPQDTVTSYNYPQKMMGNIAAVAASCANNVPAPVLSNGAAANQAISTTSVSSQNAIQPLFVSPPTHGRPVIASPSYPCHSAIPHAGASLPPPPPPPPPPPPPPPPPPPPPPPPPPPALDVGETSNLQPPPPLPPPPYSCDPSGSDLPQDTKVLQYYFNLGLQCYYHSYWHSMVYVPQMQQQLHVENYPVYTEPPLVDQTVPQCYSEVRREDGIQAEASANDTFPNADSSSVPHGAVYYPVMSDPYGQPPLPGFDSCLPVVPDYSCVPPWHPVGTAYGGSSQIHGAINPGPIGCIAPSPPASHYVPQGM
Outline: (§1)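 HEK293T lysate (495 µg per sample, in Tris/CHAPS/IGEPAL buffer with protease inhibitors) was exposed in triplicate for 3 h to fragment at 200 µM or to vehicle, then to Biotin-Ahx-Ub-VS at 0.5 µM final for 1 h. Labelled DUBs were enriched on NeutrAvidin, digested with LysC and trypsin, and analysed by diaPASEF LC-MS/MS. Spectronaut label-free quantities were normalised to the global median, and values are average log2 ratios of fragment over vehicle from an unpaired t-test. Only proteins with ≥2 unique peptides were used.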

ATXN3 = ATXN3 (UniProt P54252)
Sequence of ATXN3 (P54252 whole entry): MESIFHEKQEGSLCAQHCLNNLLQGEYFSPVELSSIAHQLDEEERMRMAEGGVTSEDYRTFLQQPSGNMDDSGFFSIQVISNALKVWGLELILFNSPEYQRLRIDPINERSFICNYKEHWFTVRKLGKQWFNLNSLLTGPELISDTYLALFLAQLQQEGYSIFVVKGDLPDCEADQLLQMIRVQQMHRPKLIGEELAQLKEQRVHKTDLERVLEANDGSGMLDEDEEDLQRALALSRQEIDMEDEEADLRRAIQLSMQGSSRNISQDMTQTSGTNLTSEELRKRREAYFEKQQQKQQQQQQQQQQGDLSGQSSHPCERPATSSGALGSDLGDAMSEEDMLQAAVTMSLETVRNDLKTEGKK
Outline: as §1

BAP1 = molecular target: T2, BAP1 (UniProt Q92560)
T2 sequence (whole entry): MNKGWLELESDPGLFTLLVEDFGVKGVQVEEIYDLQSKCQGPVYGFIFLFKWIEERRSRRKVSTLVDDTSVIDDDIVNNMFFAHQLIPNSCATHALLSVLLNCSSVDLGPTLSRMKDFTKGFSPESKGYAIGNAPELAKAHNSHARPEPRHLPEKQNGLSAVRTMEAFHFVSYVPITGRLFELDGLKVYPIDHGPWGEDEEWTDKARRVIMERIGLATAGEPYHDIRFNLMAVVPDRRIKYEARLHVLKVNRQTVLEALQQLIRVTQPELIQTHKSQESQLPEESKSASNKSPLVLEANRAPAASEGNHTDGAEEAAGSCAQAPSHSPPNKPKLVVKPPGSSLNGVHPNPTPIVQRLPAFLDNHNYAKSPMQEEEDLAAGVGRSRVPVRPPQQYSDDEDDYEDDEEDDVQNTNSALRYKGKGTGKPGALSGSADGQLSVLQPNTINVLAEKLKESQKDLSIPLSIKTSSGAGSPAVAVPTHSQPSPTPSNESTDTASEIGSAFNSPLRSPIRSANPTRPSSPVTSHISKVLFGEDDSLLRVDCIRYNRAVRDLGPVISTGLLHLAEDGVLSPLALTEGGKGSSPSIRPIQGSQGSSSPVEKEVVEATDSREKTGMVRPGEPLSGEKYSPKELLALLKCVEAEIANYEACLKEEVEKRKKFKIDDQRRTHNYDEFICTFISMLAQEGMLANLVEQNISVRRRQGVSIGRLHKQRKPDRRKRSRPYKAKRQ
Outline: as §1

EIF3F = EIF3F (UniProt O00303)
Sequence of EIF3F (O00303 whole entry): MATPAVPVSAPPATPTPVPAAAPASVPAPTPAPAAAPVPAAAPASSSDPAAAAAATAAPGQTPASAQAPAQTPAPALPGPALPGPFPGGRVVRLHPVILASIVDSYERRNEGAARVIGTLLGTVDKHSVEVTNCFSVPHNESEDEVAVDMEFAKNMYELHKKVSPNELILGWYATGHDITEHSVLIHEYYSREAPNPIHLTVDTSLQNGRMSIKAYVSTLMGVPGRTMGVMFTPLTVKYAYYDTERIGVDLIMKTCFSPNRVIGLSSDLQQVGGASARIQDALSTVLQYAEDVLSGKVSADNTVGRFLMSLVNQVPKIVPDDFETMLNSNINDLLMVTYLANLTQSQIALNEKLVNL
Outline: as §1

EIF3H = EIF3H (UniProt O15372)
Sequence of EIF3H (O15372 whole entry): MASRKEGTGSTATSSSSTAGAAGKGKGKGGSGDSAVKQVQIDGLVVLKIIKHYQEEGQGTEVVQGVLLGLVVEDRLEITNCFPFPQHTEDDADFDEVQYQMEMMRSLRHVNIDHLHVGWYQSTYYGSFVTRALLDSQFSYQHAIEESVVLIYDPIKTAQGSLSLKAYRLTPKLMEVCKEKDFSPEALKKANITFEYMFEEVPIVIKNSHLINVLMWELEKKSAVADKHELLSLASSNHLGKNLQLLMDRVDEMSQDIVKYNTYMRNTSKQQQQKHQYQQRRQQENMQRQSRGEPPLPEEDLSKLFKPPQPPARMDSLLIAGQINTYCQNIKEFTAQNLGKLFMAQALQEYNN
Outline: as §1

FAM105A = molecular target: T3, FAM105A (UniProt Q9NUU6)
T3 sequence (whole entry): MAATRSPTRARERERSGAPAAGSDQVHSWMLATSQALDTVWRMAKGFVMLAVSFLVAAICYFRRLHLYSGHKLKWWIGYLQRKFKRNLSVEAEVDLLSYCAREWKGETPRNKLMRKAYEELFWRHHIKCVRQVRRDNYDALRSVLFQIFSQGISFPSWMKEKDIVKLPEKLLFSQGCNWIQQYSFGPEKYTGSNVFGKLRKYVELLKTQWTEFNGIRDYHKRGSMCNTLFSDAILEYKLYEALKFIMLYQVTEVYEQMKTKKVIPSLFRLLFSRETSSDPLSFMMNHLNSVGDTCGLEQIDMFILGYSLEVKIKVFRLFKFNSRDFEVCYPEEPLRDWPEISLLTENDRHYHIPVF
Outline: as §1

OTUB1 = OTUB1 (UniProt Q96FW1)
Sequence of OTUB1 (Q96FW1 whole entry): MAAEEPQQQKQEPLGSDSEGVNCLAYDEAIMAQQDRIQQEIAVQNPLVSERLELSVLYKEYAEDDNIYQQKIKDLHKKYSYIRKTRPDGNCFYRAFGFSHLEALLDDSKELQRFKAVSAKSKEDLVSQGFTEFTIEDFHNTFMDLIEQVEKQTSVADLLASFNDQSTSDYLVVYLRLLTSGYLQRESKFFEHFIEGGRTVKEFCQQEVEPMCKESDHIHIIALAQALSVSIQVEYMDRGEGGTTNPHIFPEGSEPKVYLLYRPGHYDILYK
Outline: as §1

OTUD4 = molecular target: T4, OTUD4 (UniProt Q01804)
T4 sequence (whole entry): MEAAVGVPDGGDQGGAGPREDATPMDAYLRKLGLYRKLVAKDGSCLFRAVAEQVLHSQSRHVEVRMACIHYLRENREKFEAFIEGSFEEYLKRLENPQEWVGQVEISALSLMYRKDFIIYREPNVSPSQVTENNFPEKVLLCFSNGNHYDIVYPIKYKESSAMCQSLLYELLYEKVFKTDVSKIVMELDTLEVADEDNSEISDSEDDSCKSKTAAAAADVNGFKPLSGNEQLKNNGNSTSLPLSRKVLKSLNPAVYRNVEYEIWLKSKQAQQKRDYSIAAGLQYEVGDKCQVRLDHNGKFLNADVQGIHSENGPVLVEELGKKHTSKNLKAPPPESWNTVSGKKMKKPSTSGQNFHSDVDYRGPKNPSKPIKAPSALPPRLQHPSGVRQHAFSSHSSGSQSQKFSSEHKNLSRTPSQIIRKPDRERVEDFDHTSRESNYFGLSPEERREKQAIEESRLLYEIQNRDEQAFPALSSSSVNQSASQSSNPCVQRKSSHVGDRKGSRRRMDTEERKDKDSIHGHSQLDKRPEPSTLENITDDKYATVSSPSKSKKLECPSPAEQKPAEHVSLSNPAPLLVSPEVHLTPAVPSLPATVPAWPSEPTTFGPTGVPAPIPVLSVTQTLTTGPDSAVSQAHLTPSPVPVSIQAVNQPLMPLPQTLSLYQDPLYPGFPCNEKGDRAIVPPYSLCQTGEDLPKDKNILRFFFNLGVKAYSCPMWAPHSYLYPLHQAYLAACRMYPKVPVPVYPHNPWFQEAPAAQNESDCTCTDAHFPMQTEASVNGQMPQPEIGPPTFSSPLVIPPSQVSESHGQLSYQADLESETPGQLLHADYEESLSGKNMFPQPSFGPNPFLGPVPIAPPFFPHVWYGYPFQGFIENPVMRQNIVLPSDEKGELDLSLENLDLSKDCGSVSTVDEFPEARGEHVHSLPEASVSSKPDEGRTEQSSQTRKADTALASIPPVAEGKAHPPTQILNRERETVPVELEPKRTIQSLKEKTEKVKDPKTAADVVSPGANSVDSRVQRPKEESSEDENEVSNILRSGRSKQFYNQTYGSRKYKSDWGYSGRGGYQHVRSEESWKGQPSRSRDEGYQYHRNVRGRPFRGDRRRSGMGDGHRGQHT
Outline: as §1

OTUD5 = molecular target: T5, OTUD5 (UniProt Q96G74)
T5 sequence (whole entry): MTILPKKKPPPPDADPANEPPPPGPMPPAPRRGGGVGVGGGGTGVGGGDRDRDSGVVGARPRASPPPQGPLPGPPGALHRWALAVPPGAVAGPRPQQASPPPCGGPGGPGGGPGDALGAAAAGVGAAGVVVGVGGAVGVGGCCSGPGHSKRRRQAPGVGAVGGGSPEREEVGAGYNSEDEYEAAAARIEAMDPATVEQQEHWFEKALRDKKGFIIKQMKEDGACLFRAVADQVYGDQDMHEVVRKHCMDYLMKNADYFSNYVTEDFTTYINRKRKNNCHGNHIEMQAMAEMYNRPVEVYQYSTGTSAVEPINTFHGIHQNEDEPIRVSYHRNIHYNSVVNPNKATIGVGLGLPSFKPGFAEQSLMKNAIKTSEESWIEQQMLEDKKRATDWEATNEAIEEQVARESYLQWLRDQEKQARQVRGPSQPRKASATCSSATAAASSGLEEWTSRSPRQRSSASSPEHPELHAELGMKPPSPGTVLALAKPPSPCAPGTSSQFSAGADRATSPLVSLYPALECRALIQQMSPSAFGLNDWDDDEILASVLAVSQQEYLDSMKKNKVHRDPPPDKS
Outline: as §1

Measured: log2 ratio of Biotin-Ahx-Ub-VS probe labelling

Cc1ccc(N(CCC#N)C(=O)CCl)cc1C
active: OTUD4 -1.93
inactive: ALG13 -0.389 | ATXN3 -0.353 | BAP1 -0.735 | EIF3F -0.396 | EIF3H 0.219 | FAM105A -0.314 | OTUB1 -0.139 | OTUD5 -0.661
